Sampled rows, rich in hits. Any-hit rate of the full collection: about 9.7%.
WNV NS2B-NS3 inh: inhibitors of West Nile virus NS2B-NS3 protease | P06935 | WNV NS2B-NS3 protease, fluorogenic substrate Ex360/Em465; hits give low values | z-score (no concentration beside the values) | 0.18% of 65,000 active | AID 577; in the data active = z-score below about -3
Target sequence (P06935 1371-1501 limits assumed): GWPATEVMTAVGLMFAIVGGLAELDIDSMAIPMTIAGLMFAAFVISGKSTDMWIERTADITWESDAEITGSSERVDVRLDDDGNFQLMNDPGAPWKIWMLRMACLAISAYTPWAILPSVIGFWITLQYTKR
Target sequence (P06935 1502-1679 limits assumed): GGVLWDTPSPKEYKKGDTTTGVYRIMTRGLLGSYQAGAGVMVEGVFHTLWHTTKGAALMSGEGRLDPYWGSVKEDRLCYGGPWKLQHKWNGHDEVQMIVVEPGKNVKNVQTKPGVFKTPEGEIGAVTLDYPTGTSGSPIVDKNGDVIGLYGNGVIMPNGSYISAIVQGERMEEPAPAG
M1 antagonist: blocks the rat M1 muscarinic receptor response to acetylcholine | CHO-M1 cells, Fluo-4 calcium, ACh EC80 antagonist mode; hits give low values | 3.4% of 64,000 active | B-score at 10 µM | P08482;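 active = calcium fluorescence response, raw or row-and-column corrected B-score, differing from the plate sample mean either way at a set confidence level, mostly lower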
M1 agonist: M1 muscarinic receptor agonism; CHO-M1 cells, Fluo-4 calcium fluorescence, agonist mode; hits give high values; B-score at 10 µM; 3% of 64,000 active; AID 626;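 active = fluorescence rise, raw or as B-score row- and column-corrected plate score, outside the 99.7% band of its plate's samples, either direction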
A340 absorber: compounds absorbing at 340 nm; fold change at 10 µM; 65,000 tested, under 10 active; compound absorbance at 340 nm, fold over control;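 active = at 10 µM dose, initial 340 nm absorbance at least 2 fold that of control wells; inactive = change under 2 fold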;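 note: initial absorbance extrapolated from kinetic A340 decline of NADH oxidation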
BAP1 block: blocks human BAP1 ubiquitin-AMC hydrolysis | Q92560 | recombinant BAP1, Ub-AMC hydrolysis fluorescence kinetic; hits give low values | calls only at 20 µM | 0.48% of 72,000 active;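 active = activity remaining at or below 50% of control, provided the compound also passes the data quality filters; inactive = the rest, including low values that fail the filters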;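 note: 100% = DMSO wells rate and 0% = substrate alone blank rate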
Autofluor 339: intrinsic fluorescence of library compounds, ex339/em460 – biochemical, MLSMR library, data from DPM-DC assay, artefact control, profiling panel. compound autofluorescence, ex339/em460 nm, NADH buffer; hits give high values; 1 = no-compound wells, NADH background. 5.5% of 65,000 active. fluorescence fold increase at 10 µM. AID 709;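 active = at 10 µM, mean starting fluorescence two-fold or more over control wells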;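 note: signal is the first read of a kinetic run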
M1 agonist conf: rat M1 muscarinic agonism, confirmation. shares compounds with M1 agonist. CHO-M1 cells, Fluo-4 calcium fluorescence, agonist mode; actives lie on both sides. fluorescence change (max-min) at 10 µM. 19% of 1,700 active. AID 1488;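 active = fluorescence change differs from the solvent-only DMSO control mean at a set confidence level in both duplicate runs; inconclusive = differs from solvent-only control mean in just one of two runs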;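 note: an EC20 dose of acetylcholine follows compound addition during the same imaging run; raw fluorescence intensity difference in instrument units with no normalization to controls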
M4 ag counter: activates rat M4 receptor in counter-screen for M1 agonists. 9% of 1,700 active. CHO M4/Gqi5 cells, Fluo-4 calcium fluorescence, agonist mode; actives lie on both sides. shares compounds with M1 agonist. fluorescence change (max-min) at 10 µM. AID 1741;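 active = fluorescence change differing from the plate's solvent-only control wells at 99.7% confidence in both duplicates, whether higher or lower; inconclusive = differs from solvent controls in only one of two duplicates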
* hit, by the source's call; i = inactive; ? = inconclusive; nt = no result given.

SMILES	WNV NS2B-NS3 inh	M1 antagonist	M1 agonist	A340 absorber	BAP1 block	Autofluor 339	M1 agonist conf	M4 ag counter
COCc1cc(=O)[nH]c(Nc2nc(C)c3ccc(C)cc3n2)n1	1.4	-0.39	1.1	1	i	1	nt	nt
CCN(CC)c1ccc(NC(=O)CSc2nnc(N)s2)cc1C	1.8	0.072	0.71	1	i	1.1	nt	nt
CC(CCc1ccccc1)NC(=O)C1CCCN(c2nnc(-n3cccc3)s2)C1 (stereo not given)	-0.65	0.01	2.4	0.99	i	1	nt	nt
COc1ccc(CNc2nc3c(c(=O)n(Cc4ccc(Br)cc4)c(=O)n3C)n2C)cc1	-0.21	-0.25	3.4*	0.99	i	1.1	-6.3	-8.3
CCOC(=O)c1ccc(N2C(=O)c3n[nH]c(C)c3C2c2ccc(OC)cc2)cc1 (stereo not given)	0.37	1	-0.052	1	i	1.1	nt	nt
O=C1CSC(c2nn(-c3ccccc3)cc2-c2cc3ccccc3oc2=O)N1Cc1ccco1 (stereo not given)	0.81	-0.25	3.2*	1.1	nt	2.3*	11	-38
CC1CCN(C(=O)COc2ccc(Br)cc2)CC1	nt	nt	nt	nt	i	nt	nt	nt
OCCCc1nc2n(n1)C(c1ccccc1)C=C(c1ccccc1)N2 (stereo not given)	2	-0.19	12*	1.1	i	1.9	74*	16
O=C(NCc1ccccc1)c1ccc(Cl)c(S(=O)(=O)N2CCOCC2)c1	nt	nt	nt	nt	i	nt	nt	nt
CCCCOCCCn1c(-c2ccco2)nc2nc3ccccc3nc21	4.1	-0.36	4.2*	1.1	nt	4*	?	-43
Cc1ccc2c(c1)cc(CN(CCc1ccccc1)C(=O)N1CCOCC1)c1nnnn12	-1.4	0.16	0.18	1	i	1.1	nt	nt
COc1ccc2c(c1OC)C(=O)N1c3ccccc3C(=O)N(c3ccccc3F)C21 (stereo not given)	-0.73	0.095	9.3*	1.1	i	1.1	-26*	-92*
CC(C)COC(=O)Nc1ccccc1C(=O)N1CCOCC1	1.4	0.11	-0.031	1	i	1.1	nt	nt
Cc1n[nH]c(C)c1N1C(=O)c2cccc3c(N4CCCCCC4)ccc(c23)C1=O	-1.8	-14*	451*	1	i	1.1	2972*	2513*
COC(=O)c1cccc(S(=O)(=O)N2CCC(NC(=O)NC34CC5CC(CC(C5)C3)C4)CC2)c1	0.56	-1.7	3.8*	1	nt	1.1	?	-58
COc1ccc2nc3oc(C(=O)N4CCN(c5ccccc5F)CC4)cc3cc2c1	-0.88	0.0032	0.67	1	nt	1.4	nt	nt
CCOc1ccc2[nH]c(=O)c(CN(Cc3ccc(F)cc3)C(=O)c3ccco3)cc2c1	0.2	-1.3	0.38	1	nt	1.7	nt	nt
O=[N+]([O-])c1cccc(N2COc3ccc4ccccc4c3C2)c1	nt	nt	nt	nt	i	nt	nt	nt
CCn1c(=O)n(CC)c2cc(S(=O)(=O)N3CCc4ccccc43)ccc21	-0.1	0.42	2.6*	1.1	i	1.1	-6.5	-35
COc1cc(C2Nc3ccccc3NC3=C2C(=O)CC(C)(C)C3)cc(I)c1O (stereo not given)	nt	nt	nt	nt	i	nt	nt	nt
O=C(Nc1cccc(-c2nc3ncccc3o2)c1)c1ccc(Br)o1	nt	nt	nt	nt	i	nt	nt	nt
COc1cc(C(=S)N2CCOCC2)ccc1OC(=O)c1ccc([N+](=O)[O-])cc1	nt	nt	nt	nt	i	nt	nt	nt
CN(C)c1ccc(/C=C/c2ccncc2)cc1	0.83	-0.014	10*	1	i	1.1	111*	150*
O=c1[nH]c2c(s1)C=Nc1ccccc1N2	-0.78	-0.9	69*	1	i	1.1	249*	227*
N#CC1=C(N)Oc2n[nH]c(-c3cccs3)c2C1c1ccco1 (stereo not given)	0.62	-0.17	37*	1	i	1.2	138*	115*
SMILES	WNV NS2B-NS3 inh	M1 antagonist	M1 agonist	A340 absorber	BAP1 block	Autofluor 339	M1 agonist conf	M4 ag counter
COc1ccccc1NC(=O)CN1CCC(n2c(C)nc3cc(F)ccc32)CC1	1	-0.09	-2.6*	1	i	1	?	-58
Cc1ccc(-n2c(C)cc(C(=O)CSc3nncs3)c2C)cc1	2.1	-2	1.5	1	i	0.97	nt	nt
CC1CN(S(=O)(=O)c2ccc(NC(=O)c3ccco3)cc2)CC(C)O1 (stereo not given)	-1	-0.0071	12*	1.1	i	1	-12	-32
COc1cc(C2NC(=O)NC(C)=C2C(=O)OCCC#N)ccc1O (stereo not given)	nt	nt	nt	nt	i	nt	nt	nt
COCCCNc1c2c3c(cccc3[nH]c1=O)C(=O)c1ccccc1-2	nt	-13*	466*	nt	nt	nt	3166*	2818*
COC(=O)C1=C(N)Oc2cc(N(C)C)ccc2C1c1ccccc1OC (stereo not given)	-0.05	-0.7	10*	1	i	1.2	18	-20
CCOC(=O)c1[nH]c2cc(OC)c(OC)cc2c1NC(=O)C(C)N1CCN(Cc2ccccc2)CC1 (stereo not given)	-0.86	-4.3*	3.8*	1	i	2.5*	?	-31
COc1ccc(OC)c(N(CC(=O)Nc2cccnc2)S(=O)(=O)c2ccc(OC)c(OC)c2)c1	-0.01	-0.95	2.2*	1	i	1	-12	?
O=C(OCCN1C(=O)c2cccc3c(N4CCOCC4)ccc(c23)C1=O)c1ccccc1Br	nt	nt	nt	nt	i	nt	nt	nt
COc1cc2[nH]c(=O)n(CCCC(=O)N3CC=C(c4ccccc4)CC3)c(=O)c2cc1OC	-1.2	-1	2.3	1.1	nt	1.5	nt	nt
CCOc1ccc(C2NC(=O)NC(C)=C2C(=O)OCCSCC)cc1 (stereo not given)	nt	nt	nt	nt	i	nt	nt	nt
Cc1nc2ncnn2c(C)c1CCC(=O)N1CCN(c2ccccn2)CC1	0.7	0.4	0.92	0.98	i	1.1	nt	nt
CC1=C(C(=O)OCCOc2ccccc2)C(c2ccccc2OC(C)C)C2=C(CCCC2=O)N1 (stereo not given)	nt	nt	nt	nt	i	nt	nt	nt
O=C1c2ccccc2-c2onc3ccc(NCCCn4ccnc4)c1c23	0.59	-11*	97*	1	i	1	9	272
COc1ccc(N=c2oc3c(OC)cccc3cc2C(=O)NCc2ccco2)cc1OC	1	0.31	15*	1.1	i	1	18	-1.8
CC(=O)c1cccc(NC(=O)Nc2ccc3c(c2)N(C)C(=O)CS3)c1	-0.33	-0.99	3.2*	1.1	i	1	-8	?
CCn1c(SCC(=O)N2CCCc3ccccc32)nc2ccccc2c1=O	0.01	0.44	3.1*	1	i	1.1	-6.2	-47

From PubChem BioAssay
